This is an account of results in PubChem BioAssay (NCATS).

Test [1] is described as follows: qHTS of pediatric cancer cell lines to identify multiple opportunities for drug repurposing: Confirmatory screen for Saos-2 cells (AID 1347127). Note: potency is the fitted concentration of half-maximal effect; nearly all actives have a fitted effect of over 60% in size. To be noted: Saos-2 osteosarcoma cell viability. The text has this: Drug repurposing or repositioning has been offered as a strategy for drug development in oncology programs. This approach has special potential for childhood cancers and other rare or orphan diseases, where the expected return on new drug development has been a disincentive to pharmaceuticals.
In this project we exploit the poly-pharmacology of drugs to discover new indications via phenotypic screening of a panel of 19 well-characterized cell lines derived from solid tumors seen in children and adolescents. The goal is to identify approved drugs with previously unrecognized anticancer properties that has the potential to reveal new mechanisms and biological processes involved in carcinogenesis or drug resistance. We employed a titration-based paradigm (quantitative high-throughput screening or qHTS), where all compounds were tested at multiple concentrations for their effect on cell viability. […] We screened the NIH Chemical Genomics Center (NCGC) Pharmaceutical Collection (NPC) and Mechanism Interrogation Plate (MIPE) small molecule collections of approved and investigational compounds against these cell lines; and measured metabolically active cells after 48 hours of compound treatment as a proxy for cell viability. […]
[1] Shen, M et al. Quantitative high-throughput phenotypic screening of pediatric cancer cell lines identifies multiple opportunities for drug repurposing. […]

Test [2] deals with Zika virus NS2B-NS3 protease (linked construct). Briefly: Confirmatory screen NINDS AMC qHTS for Zika virus inhibitors (AID 1347152). Note: potency is the fitted concentration of half-maximal effect; nearly all actives have a fitted effect of over 70% in size. To be noted: Purified linked NS2B-NS3, AMC substrate fluorescence. In a few lines: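 Purified NS2B-NS3 protease with NS2B hydrophilic domain linked to NS3 protease domain by flexible linker, 1 nM final in 10 mM Tris-HCl pH 8.0, 0.01% Tween 20. Compounds preincubated 15 min, room temperature; Bz-Nle-KRR-AMC 10 microM (Km 18.3 µM); 15-min fluorescence change, 4-parameter Hill fit.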

Test [3] can be described thus: ZIKV-mCherry secondary qHTS for Zika virus inhibitors (AID 1347158). Note: top concentration of the series differs between compounds. To be noted: Vero cells, ZIKV-mCherry infection imaging, 48-72 h; series mostly up to 32.6 µM. In a few lines:
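After overnight seeding at 37 °C, Vero cells receive compound and then ZIKV-mCherry (MOI 1). Following 48-72 h infection, cells are fixed, counterstained with Hoechst, and imaged; percent infected cells is derived from an mCherry intensity cut-off of 450 RFU.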
For orientation: In qHTS, concentration-response curves come from the screen itself.

Test [4] concerns Zika virus NS2B-NS3 protease (linked). Briefly: 384 well plate NINDS AMC confirmatory qHTS for Zika virus inhibitors (AID 1347163). Note: potency is the fitted concentration of half-maximal effect; nearly all actives have a fitted effect of over 50% in size. To be noted: Recombinant NS2B-NS3 protease, Ac-VKTGKR-AMC fluorescence. In a few lines: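 Linked protease 5/30/60 nM final; cpds up to 1 mM final, ~15 min preinc. Substrate Ac-VKTGKR-AMC 30 microM final. RT, dark, 25 min; FI ex 355/em 460; normalized to no-enzyme/no-inhibitor ctrls.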

Test [5] concerns Zika virus NS2B-NS3 protease (linked construct). Briefly: 384 well plate NINDS Rhodamine confirmatory qHTS for Zika virus inhibitors (AID 1347164). Note: potency is the fitted concentration of half-maximal effect; nearly all actives have a fitted effect of over 65% in size. To be noted: rhodamine-110 peptide substrate fluorescence. In a few lines: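 Linked protease at a final 5 nM, 30 nM or 60 nM was preincubated ~15 min with compounds, then given 10 microM Ac-LKRR-Rhodamine 110. Fluorescence (ex 485/em 538 nm) after 25 min in the dark at room temperature.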

The nature of test [6]: Confirmatory screen GU Rhodamine qHTS for Zika virus inhibitors qHTS (AID 1347157). Note: nearly all actives have a fitted effect of over 70% in size. To be noted: purified enzyme assay, Rhodamine110 substrate fluorescence, 15 min; series mostly up to 114 µM. In a few lines:
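Enzyme 25 nM in Tris-HCl pH 8.0 + 0.01% Tween 20; compounds up to 114 microM, 15 min RT dark; + Rhod110 substrate 1.5 microM; read t0 and 15 min; delta fluorescence → % inhibition → 4-parameter Hill fit.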

The test system of test [7] is Zika virus NS2B-NS3 protease. Briefly: Primary screen GU AMC qHTS for Zika virus inhibitors (AID 1347154). Note: nearly all actives have a fitted effect of over 70% in size. Note: potency is the fitted concentration of half-maximal effect. To be noted: Zika NS2B-NS3 unlinked protease, AMC fluorogenic substrate; series mostly up to 54.1 µM. In a few lines:
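Unlinked Zika NS2B hydrophilic domain/NS3 protease domain noncovalent complex (25 nM final) in 10 mM Tris-HCl pH 8.0, 0.01% Tween 20, with AMC peptide substrate. Fluorescence (ex 340, em 450 nm) change over 15 min, room temperature; percent inhibition fitted to 4-parameter Hill equation.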

Results filed as inconclusive are left out. A call without a number means that no potency is given here. The source made the active and inactive calls. Calls come from the whole dose curve; as a rule, active = well fitted curve in the direction sought with a large enough effect; inconclusive = small, poorly fitted or top-dose-only effect, or another doubt; inactive = no such curve, though single readings can be large; an effect the other way counts as inactive or inconclusive.

Turning to `CC(=O)OCC(=O)[C@@]1(O)CC[C@H]2[C@@H]3CCC4=CC(=O)C=C[C@]4(C)[C@@]3(F)[C@@H](O)C[C@@]21C`, the Potency in test [1] is 11.7 µM (active).

On to `CN1C[C@@H]2C[C@H]1CN2c1cc2c(cc1F)c(=O)c(C(=O)O)cn2C1CC1`, for which the Potency in test [2] is 16.7 µM (active).

For the molecule `O=C(O)Cn1c(C(=O)Nc2nc(-c3ccccc3Cl)cs2)cc2ccccc21`, the values for the Potency in test [2], in test [4] and in test [5] were 21.5 µM (active), 70.8 µM (active) and 28.2 µM (active), respectively. Besides, the molecule was classed as inactive in test [3].

In the case of `COc1ccccc1Oc1c(NS(=O)(=O)c2ccc(C(C)(C)C)cc2)nc(-c2ncccn2)nc1OCCO`, in test [6], the call was inactive.

As for `Cc1c(C(=O)NCCO)[n+](=O)c2ccccc2n1[O-]`, the Potency result in test [7] was “inactive”.

With `CN1CCCN=C1COC(=O)C(O)(c1ccccc1)C1CCCCC1` (stereo unspecified), the Potency result in test [7] is “inactive”.

For the molecule `COC(=O)c1ccc(O)cc1`, the Potency entry in test [7] is “inactive”.

Consider `O=C(NCN1CCOCC1)c1cnccn1`, for which, in test [7], the Potency result was “inactive”.

Turning to `CC[N+](C)(CC)CCOC(=O)C1c2ccccc2Oc2ccccc21`, the Potency result in test [7] is “inactive”.

Turning to `COc1ccccc1OCC(O)CO` (stereo unspecified), the Potency result in test [7] was “inactive”.

With `CC(=O)Nc1ccc(OCCOCCOc2ccc(NC(C)=O)cc2)cc1`, the Potency entry in test [7] is “inactive”.

`CC(C)(C)NCC(O)COc1cccc2c1CCC(=O)N2` (stereo unspecified): the Potency result in test [7] was “inactive”.

Regarding `COc1ccc(Cc2cnc(N)nc2N)cc1OC`, the Potency result in test [7] was “inactive”.

Consider `NC(=O)NS(=O)(=O)c1ccc(N)cc1`, for which the Potency result in test [7] is “inactive”.

As for `CCCCCCCCCCCCCCCCC(C(=O)O)C(O)(CC(=O)O)C(=O)O` (stereo unspecified), the Potency in test [7] is 4.05 µM (active).

Consider `Cc1c(N(C)C)c(=O)n(-c2ccccc2)n1C`, for which the Potency entry in test [7] was “inactive”.

As to `CCc1cccc(CC)c1NC(=O)CN(CC(=O)O)CC(=O)O`, in test [7], the Potency result was “inactive”.

As to `CN[C@@H]1[C@@H](O)[C@@H](O[C@@H]2[C@H](O)[C@H](O[C@H]3OC(CN)=CC[C@H]3N)[C@@H](N)C[C@H]2N)OCC1(C)O` (stereo partly specified), the Potency entry in test [7] was “inactive”.
